Screening results as filed in PubChem BioAssay.
FLuc modulator = firefly luciferase modulation, counter-screen for miR-21 project | P08659 | purified FLuc, Km substrates, luminescence inhibition | Potency, µM (titrated, usually from 57.5 µM), for the others: at the highest dose activity change, negative = inhibition, actives largely listed as inhibitors | hit rate 6.9% among 360,000;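 also: plate controls were vehicle for no effect and reference inhibitor for full effect; nearly all actives have a fitted effect of over 55% in size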
Target sequence (P08659 whole entry, looked up): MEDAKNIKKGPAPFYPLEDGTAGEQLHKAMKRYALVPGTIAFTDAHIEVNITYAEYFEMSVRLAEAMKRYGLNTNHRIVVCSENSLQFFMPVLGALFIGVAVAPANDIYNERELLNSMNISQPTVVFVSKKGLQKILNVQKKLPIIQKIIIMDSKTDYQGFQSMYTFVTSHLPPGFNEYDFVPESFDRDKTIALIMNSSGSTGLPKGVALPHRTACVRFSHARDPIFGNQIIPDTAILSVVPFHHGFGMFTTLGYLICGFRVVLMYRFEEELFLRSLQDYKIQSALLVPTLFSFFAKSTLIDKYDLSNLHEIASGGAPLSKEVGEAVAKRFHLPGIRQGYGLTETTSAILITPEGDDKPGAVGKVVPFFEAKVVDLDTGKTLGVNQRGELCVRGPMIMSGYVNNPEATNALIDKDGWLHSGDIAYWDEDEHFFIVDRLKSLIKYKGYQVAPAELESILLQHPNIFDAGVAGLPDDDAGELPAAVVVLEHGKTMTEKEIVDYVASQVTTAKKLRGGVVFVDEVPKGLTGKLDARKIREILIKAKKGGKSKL
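Purified P. pyralis luciferase (10nM final) with 10uM D-luciferin and 10uM ATP (Km levels) in 50mM Tris acetate pH 7.5, 10mM Mg acetate, 0.01% Tween-20, 0.05% BSA; qHTS 6-point titration, ~60 µM downward; luminescence read.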
ELG1 genotox = inducers of genotoxicity in HEK293T ELG1-luciferase cells; HEK293T ELG1-luciferase reporter, luminescence, 16 h; Potency, µM (highest dose often 46 µM), for the others: at the highest dose activity change, positive = activation, usual class: activators; hit rate 1.3% among 330,000; AID 504466; also: % of control where 0% means no effect; nearly all actives have a fitted effect of over 60% in size
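Cells (2,000/well) expressing the ELG1-luciferase fusion are dosed by pin tool and kept 16 hr at 37 °C, 5% CO2. Signal comes from ONE-Glo luciferase reagent after 30 min at room temperature.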
NPC1 promoter act = activates the NPC1 promoter; Huh7 NPC1 promoter luciferase reporter, 24 h; Potency, µM (top dose mostly 9.22 µM), for the others: at the highest dose activation, most hits filed as activators; hit rate 2.4% among 320,000; also: % of control where 0% means no effect; nearly all actives have a fitted effect of over 60% in size
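Readout is luciferase luminescence, reflecting NPC1 promoter activation in stably transfected Huh7 cells after 24 h compound exposure at 37 °C in reduced-serum medium with 10% FBS.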
SMN2 splice up = enhancers of SMN2 splice variant expression | HEK293 SMN2-luciferase splicing reporter, luminescence, 30-36 h | Potency, µM (titrated, usually from 46.1 µM), inactives show at the highest dose activity change, positive = activation, usual class: activators | hit rate 2.8% among 210,000; also: % of control where 0% means no effect; nearly all actives have a fitted effect of over 55% in size
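HEK293 cells carry an SMN2 minigene-luciferase reporter in which exon 7 inclusion puts luciferase in frame. Cells were seeded at 2000 cells/well, attached for 10-12 hours, then exposed to compounds for 30-36 hours at 37C before ONE-Glo luminescence.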
KinaseGlo FLuc = counter-screen: inhibitors of Kinase-Glo firefly luciferase | Kinase-Glo luciferase, ATP luminescence, 8 min | Potency, µM (top dose mostly 38.3 µM), without a hit: top-dose activity change, negative = inhibition, most hits filed as inhibitors | hit rate 0.28% among 200,000 | AID 1379; also: % is scaled to controls: 0 for no effect and ±100 for the full control effect; nearly all actives have a fitted effect of over 60% in size
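Light output from Kinase-Glo luciferase with luciferin and 10 uM ATP in 50 mM imidazole pH 7.2, KCl, MgCl2, Tween 20, BSA; compound pin-delivered, 8-min ambient incubation, then luminescence read.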
Rab9 prom act = activators of Rab9 promoter; Huh7 Rab9 promoter-luciferase reporter, luminescence, 24 h; Potency, µM (titrated, usually from 9.22 µM), for inactives: at the top dose activation, negative = inhibition, usual class: activators; hit rate 2.8% among 320,000; AID 485297; also: % of control where 0% means no effect; nearly all actives have a fitted effect of over 60% in size
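Luciferase signal after 10 min detection reagent at ambient indicates Rab9 promoter upregulation; stably transfected Huh7 cells were treated 24 h with compound in DMSO at 37 °C, 5% CO2.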
Active calls of the source: *; ? = inconclusive; nt = no result given. In the library only some 7.5% were active in any assay of this set; here they are far more common. Calls follow the shape of the dose curve; as a rule, active = well fitted curve in the direction sought with a large enough effect; inconclusive = small, poorly fitted or top-dose-only effect, or another doubt; inactive = no such curve, though single readings can be large; an effect the other way counts as inactive or inconclusive. Potency is read from the fitted curve at half-maximal effect.

SMILES	FLuc modulator	ELG1 genotox	NPC1 promoter act	SMN2 splice up	KinaseGlo FLuc	Rab9 prom act
Nc1nn(-c2ccccc2)c(N)c1N=Nc1ccc2c(c1)OCO2	1.7µM*	?	?	6.3µM*	-6%	0.63µM*
COc1ccc(C(=O)N/N=C(\C)c2cccc(NC(=O)c3ccc(F)cc3)c2)c(OC)c1	4.3µM*	3%	30%	nt	nt	30%
CN(C(=O)CSc1nnc(-c2cccnc2)o1)C1CCCCC1	-2%	1%	-1%	nt	nt	-1%
Cc1nc2nc(-c3ccccc3)[nH]n2c(=O)c1Cc1ccccc1	19µM*	9%	25%	13µM*	-5%	21%
C/C(=N\OC(=O)c1ccc(F)cc1)c1ccc(F)c(F)c1	1.7µM*	0%	0%	nt	nt	?
CC(=O)c1c(C)[nH]c(C(=O)OCC(=O)Nc2nnc(-c3ccccc3)o2)c1C	21µM*	-2%	-3%	nt	nt	-7%
Cc1ccc2cc3c(nc2c1)N(Cc1ccco1)CC3	19µM*	?	6%	-17%	-1%	1%
C[C@H](NS(=O)(=O)c1ccc(Cl)cc1)C(=O)OCC(=O)NC(=O)Nc1ccc2c(c1)OCCO2	17µM*	?	19%	?	-4%	21%
O=C(NCc1cccc(F)c1)c1ccc2nc(N3CCCCC3)sc2c1	-14%	nt	nt	?	nt	nt
CCn1c(/C=C/c2ccccc2)nc2ccccc21	0.6µM*	?	2µM*	7.1µM*	10µM*	1.3µM*
CN(C(=O)c1cccnc1)c1nnc(-c2cnccn2)s1	?	14%	4%	21%	-3%	0%
Cc1csc(N/N=C/c2ccccn2)n1	2.1µM*	12µM*	4%	3.5µM*	?	0.45µM*
C/C(N)=C(/C#N)C(=O)CSc1nnc(Nc2ccccc2C)s1	?	15%	?	-6%	-2%	20%
O=C(Nc1ccc(Br)cc1)c1cc(-c2ccncc2)nc2ccccc12	nt	-2%	nt	nt	nt	nt
COc1ccc(-[n+]2c(C)cc(/C=C3\Sc4ccccc4N3C)cc2C)cc1	19µM*	-16%	-41%	-63%	-2%	-48%
CCCCc1ccc(Nc2ncnc3c2cnn3-c2ccc(C)cc2)cc1	-10%	nt	nt	nt	nt	nt
CCn1cc(S(=O)(=O)c2ccc(C)cc2C)c(=O)c2cc(F)c(N3CCCCC3)cc21	-2%	nt	nt	nt	nt	nt
O=C(O)C(Cc1ccc(Cl)cc1)NS(=O)(=O)c1ccc(Cl)cc1 (stereo not drawn)	-2%	2%	-6%	nt	nt	-1%
CC(C)[C@H](NC(=O)c1ccccc1F)C(=O)Nc1ccc2c(c1)OCO2	-1%	12%	-1%	nt	nt	1%
COc1ccc(C(=O)/C=C/c2ccc(C)cc2)c(OC(=O)c2ccc([N+](=O)[O-])cc2)c1	6.7µM*	6%	25%	5%	1%	21%
COc1ccccc1N(C)C(=O)c1cc(S(=O)(=O)N2CCCC2)cn1C	5%	3%	-2%	nt	nt	1%
COc1cccc(/C=C/C(=O)OCC(=O)c2c[nH]c3ccccc23)c1OC	-11%	0%	-2%	-15%	2%	1%
Cc1ccc(OCCC(=O)OCC(=O)Nc2ccc3c(c2)OCCO3)cc1	?	-1%	-1%	nt	nt	2%
Cc1ccc(C2CC(=O)N(Cc3ccccc3)c3c2c(C)nn3-c2nc(C)cc(C)n2)cc1 (stereo not drawn)	3%	nt	nt	nt	nt	nt
CC1(C)c2ccccc2-c2nc3ccccc3cc2C1O (stereo not drawn)	15µM*	0%	-5%	nt	nt	4%
O=C(NCCSc1ccccc1)c1ccccc1Cl	7.6µM*	13µM*	2.5µM*	11µM*	-4%	3.2µM*
CCCOc1ccc(C(=O)Nc2ccc(N3CCN(C(=O)c4ccco4)CC3)cc2)cc1	3%	?	5%	nt	nt	-4%
CSc1ncccc1C(=O)Nc1nc2ccc(Oc3ccccc3)cc2s1	24µM*	0%	-1%	11%	-20%	0%
